Source: PubChem BioAssay
Most compounds without a hit are left out; they make up all but 8% or so of the library.
HCMV antiviral: inhibitors of human cytomegalovirus. HFF cells, HCMV-luciferase reporter, 72 h; stronger effect = lower value. activity change, negative = inhibition, % at 57.5 µM. 4.5% of 410,000 active. AID 1259415; in the data active = activity change below about -60%; inconclusive = no clear call, values can overlap the other calls; inactive = above about -39%; also: % is scaled to controls: 0 for no effect and ±100 for the full control effect
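Two-dose cell screen: HFF monolayers treated with compounds and infected with luciferase-expressing HCMV at 1 PFU/cell, 72 h at 37C, then lysed for luciferase measurement.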
MARV entry inh: blocks Marburg virus binding to or entry into cells. Marburg virus pseudotyped entry inhibition, cell reporter. Potency, µM (top dose mostly 37.8 µM), for inactives: top-dose activity change, negative = inhibition, hits mostly inhibitors. 1.8% of 300,000 active. AID 540276; calls by dose curve; tested in HEK293 cells; also: potency is read from the fitted curve at half-maximal effect; % is scaled to controls: 0 for no effect and ±100 for the full control effect
HCV inh: HCV inhibition. AID 651820. Potency, µM (highest dose often 41.8 µM), without a hit: at the top dose activity change, negative = inhibition, actives largely listed as inhibitors. 3.4% of 340,000 active. Huh7.5.1 HCVcc-Cre infection, luciferase reporter, 44 h; active = well fitted inhibition curve with a large enough effect; inconclusive = small, poorly fitted or top-dose-only effect, or another doubt; inactive = no such curve, though single readings can be large or run the other way; also: potency is read from the fitted curve at half-maximal effect; % is scaled to controls: 0 for no effect and ±100 for the full control effect
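Luciferase read-out (15 sec integration) after a 15 min room-temperature substrate step quantifies HCVcc-Cre infection. Cells, 1,000 per well, had compound added 4 h post-plating, then virus at ~0.5 moi, and were cultured 44 h.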
SARS PLP yeast: SARS-CoV PLP inhibition in yeast; S. cerevisiae expressing SARS-CoV PLpro, growth rescue; Potency, µM (titrated, usually from 32.9 µM), for the others: at the top dose activity, positive = growth rescue, usual class: activators; 0.19% of 330,000 active; AID 485353; calls by dose curve; also: potency is read from the fitted curve at half-maximal effect; 0% is about no effect; nearly all actives have a fitted effect of over 55% in size
FMDV inh: blocks foot and mouth disease virus; FMDV antiviral cell-based qHTS; Potency, µM (series often up to 57.9 µM), for inactives: at the top dose activity change, negative = inhibition, hits mostly inhibitors; 1.2% of 410,000 active; AID 1159524; calls by dose curve; tested in HEK293T cells; also: read-out not given here; potency is read from the fitted curve at half-maximal effect; % is scaled to controls: 0 for no effect and ±100 for the full control effect; nearly all actives have a fitted effect of over 45% in size
LASV entry inh: Lassa virus entry inhibition. 1.2% of 300,000 active. Lassa virus pseudotype entry inhibition, cell reporter. Potency, µM (titrated, usually from 37.9 µM), for the others: at the top dose activity change, negative = inhibition, actives largely listed as inhibitors; calls by dose curve; tested in HEK293 cells; also: potency is read from the fitted curve at half-maximal effect; % is scaled to controls: 0 for no effect and ±100 for the full control effect; nearly all actives have a fitted effect of over 50% in size
An asterisk follows results filed as active; u = inconclusive; x = no result given; [ ] = another dose, or the depositor's remark.

SMILES | HCMV antiviral | MARV entry inh | HCV inh | SARS PLP yeast | FMDV inh | LASV entry inh
O=C(NCCc1c[nH]c2ccccc12)C(=O)NCC1OCCCN1S(=O)(=O)c1cccs1 (stereo not given) | -19 | 10%[46.1 µM] | u | -3% | u | u
CC(=O)Nc1ccc(NC(=O)/C=C/c2ccc3c(c2)OCO3)cc1 | u | -29%[46.1 µM] | u | 0% | 10% | -10%
N/C(=N\OC(=O)c1ccc(Cl)c([N+](=O)[O-])c1)c1ccccn1 | -63* | 3.2µM* | u | -8% | 49% | u
CCOC(=O)c1c(C)oc2ncnc(N3CCN(c4ccccc4F)CC3)c12 | -15 | x | x | x | 32µM* | u
COc1ccc(OC)c(/C=N/NC(=O)CCN2CCN(C(c3ccccc3)c3ccccc3)CC2)c1 | -11 | 10µM* | 10µM* | -25% | 0% | u
COc1ccc(S(=O)(=O)N(C)CC(=O)Nc2ccc3c(c2)OCO3)cc1 | 21 | 6% | u | -4% | x | -15%
CSc1ccc(/C=N/n2c(C3CCCCC3)n[nH]c2=S)cc1 | u | u | -6% | 0% | -10% | u
CCOC(=O)c1c(NC(C)=O)sc2c(OC)cccc12 | -21 | -3% | u | -4% | 1% | 7%
CCN(c1cccc(C(F)(F)F)c1)S(=O)(=O)c1ccc2c(c1)CCN2C(C)=O | -34 | u | u | 5% | u | 18µM*
CCOc1ccc(-c2nc(CN3CCCC(C(=O)N4CCOCC4)C3)c(C)o2)cc1 (stereo not given) | 18 | -7%[46.1 µM] | -5% | -6% | 9% | -12%[46.1 µM]
CCOc1ccc(CNC(=O)C2CCN(c3nnc(-n4c(C)ccc4C)s3)CC2)cc1 | u | 2%[46.1 µM] | x | x | u | -9%[46.1 µM]
COc1ccc(NS(=O)(=O)c2cc(NC(=O)c3cccc(OCc4c(C)noc4C)c3)ccc2OC)cc1 | -65* | u | u | -15% | 55% | u
COc1ccc(NC(=O)c2sc3nc4n(c(=O)c3c2C)CCC4)cc1Cl | 5 | x | x | x | 10% | 1%[46.1 µM]
O=C(Nc1ccc(F)cc1F)c1cccc(C(=O)Nc2ccc(F)cc2F)n1 | -99* | 8% | -15% | 28% | -10% | 7%
Cc1cccc(Oc2nc(-c3ccncc3)nc3ccccc23)c1 | 36 | u | 7.1µM* | -1% | -14% | 1%
COc1cc2ncc3c(-c4ccccc4)nn(-c4ccc(C)cc4)c3c2cc1OC | 15 | x | x | x | 0% | 3%[46.1 µM]
Cc1nc2c(OCc3ccc(F)cc3)cccn2c1N(C)C(=O)CCC1CCCC1 | 24 | x | x | x | u | x
CCOc1ccc(C(=O)Nc2cccc3ncccc23)cc1Br | u | x | u | 0% | -22% | x
O=C(CSc1nc2ccccc2c(=O)n1-c1ccccc1)N1CCC1 | -27 | x | 15% | -1% | 2% | x
CCCc1sc(N/N=C/c2ccccn2)nc1-c1ccc(Br)cc1 | -98* | u | 3.2µM* | -11% | -1% | 5.2µM*
O=c1c(O[C@@H]2O[C@H](CO)C(O)C2O)c(-c2ccc(O)c(O)c2)oc2cc(O)cc(O)c12 (stereo not given in full) | x | x | 18% | 1% | -17% | x
COc1ccc(NS(=O)(=O)c2ccc(C)c(C(=O)N(C)Cc3ccc(C)cc3)c2)cc1 | u | u | -10% | -7% | 1% | 11µM*
COc1cc(C(=O)Nc2ccc3c(c2)ncn3C(C)(C)C)cc(OC)c1OC | 53 | x | 13µM* | -10% | 11% | x
O=C(O)Cc1csc(-c2ccc(Cl)cc2)n1 | 2 | x | x | x | x | x
